This experiment in a line: HT29 colon tumor cell growth inhibition, primary screen, imaging, high content imaging, 72 h, CellTiter-Glo (AID 772).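 For condensed nuclei: condensed means nuclear area below control median minus 1.5 SD.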 Conditions: HCS imaging cell count, at 10 µM, stronger effect = higher value; for condensed nuclei: measured here: percent cells with condensed nuclei.
Where [1] appears, read: measured here: ATP CellTiter-Glo viability.

Screen size: about 3,300 compounds; about 20 (0.6%) were called active. This is one part of a sample in which actives are shown more often than they occur.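 Rule for the calls: active = growth inhibition above 90%, meaning viable cell count cut by more than 90% versus vehicle controls; inactive = growth inhibition below 90%.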

`CCOc1cccc(-c2nnc3sc(-c4cc(OC)c(OC)c(OC)c4)nn23)c1`: the growth inhibition is -44.5% (inactive) and the condensed nuclei amounted to 2.45%. In addition, the growth inhibition under setting [1] is -50.4%.

Take `CCCOc1ccc(Cl)cc1CN1CCOCC1`: the growth inhibition is -59.3% (inactive) and the condensed nuclei is 3.51%. Also, under setting [1], the growth inhibition was -68.7%.

As for `CC(C)Sc1nnc2n(CCc3ccccc3)c(=O)c3c4c(sc3n12)COC(C)(C)C4`, the growth inhibition was 0.75% (inactive) and the condensed nuclei was found to be 1.47%. Further, under setting [1], the growth inhibition turned out to be -42.2%.

For `C=CCn1cnc2c(c1=O)c1nc3ccccc3nc1n2-c1ccc(C)cc1`, the growth inhibition was 31.2% (inactive) and the condensed nuclei was 2.48%. Moreover, under setting [1], the growth inhibition is -2.67%.

Regarding `CC1(C)Cc2c(C#N)c(SCc3nc4ccccc4[nH]3)nc(N3CCOCC3)c2CO1`, the growth inhibition is 90.8% (active) and the condensed nuclei came out at 5.26%. For the same molecule, the growth inhibition under setting [1] was 83.4%.

Consider `CC(=O)C1=C(O)C(=O)N(c2ccc(C(=O)O)cc2)C1c1ccccc1` (centres undefined), for which the growth inhibition is -93.1% (inactive) and the condensed nuclei is 4.2%. Also, the growth inhibition under setting [1] was determined as -74.7%.

With `Cc1ccc(N2C(=O)[C@@H]3[C@H](C2=O)C2CCCN2[C@@H]3C(=O)c2ccccc2)cc1` (some centres undefined), the growth inhibition is 61.8% (inactive) and the condensed nuclei stood at 4.55%. The growth inhibition under setting [1] is 9.87%.

As to `Clc1ccc2[nH]c3c(NCCCN4CCOCC4)ncnc3c2c1`, the growth inhibition was 88.5% (inactive) and the condensed nuclei worked out at 45.3%. Besides, the growth inhibition under setting [1] is 96.8%.

Regarding `CSc1nc2sc3c(c2c2nnnn12)CCCC3`, the growth inhibition is 37.7% (inactive) and the condensed nuclei was 2.53%. Besides, the growth inhibition under setting [1] was 9.47%.

In the case of `N#Cc1nc(COc2ccc(Br)cc2)oc1N1CCCC1`, the growth inhibition was 31.9% (inactive) and the condensed nuclei stood at 13.2%. Further, under setting [1], the growth inhibition is -4.22%.

Turning to `Fc1ccccc1-c1nc(NCCCN2CCOCC2)c2ccccc2n1`, the growth inhibition was 92.5% (active) and the condensed nuclei is 14.3%. The growth inhibition under setting [1] was found to be 79%.

As to `c1ccc2c(c1)[nH]c1c(N3CCSCC3)ncnc12`, the growth inhibition is 57.2% (inactive) and the condensed nuclei amounted to 5.16%. Moreover, the growth inhibition under setting [1] was 14.5%.

For the molecule `Cc1cc(C)cc(CC2CC(=O)N(c3cc(C)on3)C2=O)c1` (centres undefined), the growth inhibition is 2.63% (inactive) and the condensed nuclei worked out at 7.19%. In addition, under setting [1], the growth inhibition was -16.1%.

Consider `CCN(CC)CCN1C(=O)C(O)=C(C(=O)c2ccco2)C1c1ccccn1` (centres undefined), for which the growth inhibition was -51.4% (inactive) and the condensed nuclei came to 2.14%. In addition, the growth inhibition under setting [1] was -77%.

With `COC(=O)c1ccc(-c2sc3nc(N4CCOCC4)c4c(c3c2N)CCCC4)o1`, the growth inhibition was 89.6% (inactive) and the condensed nuclei turned out to be 55.6%. Under setting [1], the growth inhibition is 82.9%.

Consider `COc1cccc2c(=O)c(SC(F)(F)C(F)C(F)(F)F)c(C)[nH]c12` (centres undefined), for which the growth inhibition is 94% (active) and the condensed nuclei worked out at 36.9%. The growth inhibition under setting [1] amounted to 65.5%.

Take `Cc1nc2ccccn2c(=O)c1CCN1CCC(C(=O)c2ccc(F)cc2)CC1`: the growth inhibition was 73.8% (inactive) and the condensed nuclei turned out to be 24.8%. For the same molecule, the growth inhibition under setting [1] is 86.5%.

`CCOC(=O)c1sc(-n2[nH]c(C)cc2=O)nc1C`: the growth inhibition was 14.3% (inactive) and the condensed nuclei stood at 1.46%. The growth inhibition under setting [1] is -4.21%.

`O=C1C(=O)N(Cc2cccnc2)C(c2ccccn2)/C1=C(/O)c1ccc(Br)cc1` (centres undefined): the growth inhibition is -60.8% (inactive) and the condensed nuclei was 3.93%. In addition, the growth inhibition under setting [1] was -51.9%.

With `Cn1c(Cl)nc2c1c(=O)n(Cc1cccc(Br)c1)c(=O)n2C`, the growth inhibition is 58.3% (inactive) and the condensed nuclei is 20.4%. Under setting [1], the growth inhibition is 38%.

In the case of `CCOC(=O)c1ccc(NC(=O)CCC(CC)C(=O)O)cc1` (centres undefined), the growth inhibition was -26.9% (inactive) and the condensed nuclei came out at 2.9%. In addition, the growth inhibition under setting [1] is -22.9%.

For the molecule `COC(=O)c1[nH]c(C)c(/C(O)=C2\C(=O)C(=O)N(CCN3CCOCC3)C2c2cccnc2)c1C` (centres undefined), the growth inhibition was -38.7% (inactive) and the condensed nuclei came out at 3.67%. Under setting [1], the growth inhibition came out at -21.1%.

With `C=CCNc1nc(C2(C)CC3(CC(C)(C)OC3=O)C(=O)O2)cs1` (centres undefined), the growth inhibition is -18.2% (inactive) and the condensed nuclei turned out to be 1.83%. Also, the growth inhibition under setting [1] was -56.2%.

Take `N#CC1=C(C=Nc2ccccc2O)CCC1`: the growth inhibition is 2.22% (inactive) and the condensed nuclei amounted to 1.93%. For the same molecule, under setting [1], the growth inhibition was -3.16%.

As for `COc1ccc(N2CCN(c3oc(COc4ccc(Cl)cc4)nc3C#N)CC2)cc1`, the growth inhibition is 92.4% (active) and the condensed nuclei came out at 23.8%. In addition, the growth inhibition under setting [1] stood at 87.2%.

With `COC(=O)c1ccccc1NC(=O)C1COc2ccccc2O1` (centres undefined), the growth inhibition is 16.2% (inactive) and the condensed nuclei worked out at 13.5%. The growth inhibition under setting [1] is 13.5%.

For the molecule `Fc1ccc2[nH]c3c(N4CCN(C5CCCCC5)CC4)ncnc3c2c1`, the growth inhibition is 86.8% (inactive) and the condensed nuclei worked out at 43.8%. The growth inhibition under setting [1] was 96.8%.

As for `O=C(NCCC1=CCCCC1)c1ccc(=O)oc1`, the growth inhibition is 45.9% (inactive) and the condensed nuclei came to 21.8%. For the same molecule, the growth inhibition under setting [1] worked out at 19.6%.

`O=C(O)c1cc2sccc2s1`: the growth inhibition was 33% (inactive) and the condensed nuclei was determined as 8.44%. Under setting [1], the growth inhibition was -8.08%.

As for `CC(C)(C)C1=Nn2c(nnc2-c2ccccn2)SC1`, the growth inhibition was -24.5% (inactive) and the condensed nuclei worked out at 2.89%. For the same molecule, the growth inhibition under setting [1] is -54.2%.

As for `CCN(CC)C(=O)CSc1nc2ccccc2c(=O)n1CC1CCCCC1`, the growth inhibition is 65.6% (inactive) and the condensed nuclei was 18.9%. Further, the growth inhibition under setting [1] was 31.7%.

For the molecule `Cc1c(CCC#N)c(N2CCN(C3CCCCC3)CC2)n2c(nc3ccccc32)c1C#N`, the growth inhibition was 32.8% (inactive) and the condensed nuclei stood at 10.6%. In addition, under setting [1], the growth inhibition is -4.95%.

In the case of `O=C(c1ccc2c3c(cccc13)C(=O)N(O)C2=O)N1CCCCC1`, the growth inhibition was 63.6% (inactive) and the condensed nuclei was 16.2%. In addition, under setting [1], the growth inhibition is 65.6%.

On to `CC(NC(=O)NCc1cccnc1)(C(F)(F)F)C(F)(F)F`, for which the growth inhibition is -58% (inactive) and the condensed nuclei turned out to be 7.24%. Under setting [1], the growth inhibition is -34.9%.

On to `Cc1cccn2c(=O)c3cc(C#N)c(=N)n(Cc4ccncc4)c3nc12`, for which the growth inhibition is 10.6% (inactive) and the condensed nuclei was determined as 5.14%. Also, the growth inhibition under setting [1] is -4.36%.

Take `COc1ccc(Cn2c(CCCO)nc3ccccc32)cc1OC`: the growth inhibition was 32.8% (inactive) and the condensed nuclei was 5.26%. Also, the growth inhibition under setting [1] was 6.64%.

`CC(C)CCNc1nc2c(cc1C#N)COC(C)(C)C2`: the growth inhibition is 12.7% (inactive) and the condensed nuclei stood at 1.81%. Besides, the growth inhibition under setting [1] turned out to be 2.37%.

As to `Cc1nc(NCCCO)c(C#N)c2c1COC(C)(C)C2`, the growth inhibition was 26.3% (inactive) and the condensed nuclei was found to be 5.86%. Further, under setting [1], the growth inhibition is -0.61%.

The values above are taken from PubChem BioAssay AID772 (SRMLSC, 2007).
